# Compound activity deposited in PubChem BioAssay by Broad Institute.
# RAD52 anneal inh = RAD52 DNA annealing inhibitors, primary screen, biochemical, FRET, single point, set 2; DNA repair protein RAD52 homolog (Homo sapiens), P43351; recombinant RAD52 DNA annealing, FRET fluorescence; inhibition, % at 18.7 µM; 0.46% of 360,000 active; AID 651710, 2012;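 active = every replicate showing at least 50% inhibition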
# AF4-AF9 inh = inhibitors of AF4 peptide binding to AF9, primary screen, biochemical, AlphaScreen, biotin-AF4 peptide, FLAG-AF9, single point | Protein AF-9 (Homo sapiens), P42568 | inhibition, % at 10 µM | 0.47% of 350,000 active | AID 651704, 2012;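 active = every replicate reaching a set inhibition limit, whatever the replicate mean, cut at about 25% in these data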;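 note: 0% = plate neutral control median and 100% = total signal loss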
# FGF22 binding = binders of human FGF22 protein, primary screen, FGF22 synaptogenesis inhibitor project, biophysical, thermal shift, single point; Fibroblast growth factor 22 (Homo sapiens), Q9HCT0; recombinant FGF22 thermal shift, SYPRO orange fluorescence; percent of sucrose octasulfate shift, DMSO zero; activity (Tm shift, normalised), % at 9.99 µM; 1.5% of 340,000 active;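 active = mean Tm shift, scaled 0 neutral to 100 positive control, at about 1.3% or above, every replicate too, limit read from the data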
# Target sequence (Q9HCT0 whole entry, looked up): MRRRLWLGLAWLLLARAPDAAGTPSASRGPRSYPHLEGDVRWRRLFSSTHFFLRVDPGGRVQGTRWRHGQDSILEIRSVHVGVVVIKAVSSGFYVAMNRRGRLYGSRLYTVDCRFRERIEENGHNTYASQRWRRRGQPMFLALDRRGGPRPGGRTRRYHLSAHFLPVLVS
# DENV2 CPE rescue = inhibitors of DENV2 cytopathic effect, primary screen, cell-based, plate reader, single concentration; DENV2-infected cells, cytopathic effect rescue; CPE inhibition, % at 9.99 µM; 1.7% of 350,000 active; in the data active = CPE inhibition above about 20%, passing the limit was not always enough; tested in BHK-21 cells;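 note: 0% = median of neutral control wells and 100% = median of positive control wells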
# ERAP1 inh = human ERAP1 aminopeptidase inhibitors, primary screen, biochemical, single point, plate reader. Endoplasmic reticulum aminopeptidase 1 (Homo sapiens), Q9NZ08. recombinant ERAP1, Leu-AMC fluorescence, 60 min. inhibition, % at 10.7 µM. 0.15% of 340,000 active;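 active = mean replicate inhibition of at least 30%, or all replicates individually reaching that 30% level; inactive = mean below 30% and not every replicate reaching it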;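 note: 0% = neutral control wells and 100% = L-leucinethiol positive control wells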
# An asterisk follows results filed as active; ? = inconclusive; · = no result shown. Only some compounds are listed: those with a hit (about 4% of all), similar ones and a draw of the others.
SMILES,RAD52 anneal inh,AF4-AF9 inh,FGF22 binding,DENV2 CPE rescue,ERAP1 inh
C[C@@H]1CN([C@H](C)CO)C(=O)Cc2cc(NC(=O)Nc3cccc4ccccc34)ccc2O[C@H]1CN(C)Cc1ccc(C(=O)O)cc1,-2.7,-2.5,-0.1,-4.2,-14.7
CO[C@@H]1CN(C)C(=O)c2cc(NS(=O)(=O)c3ccccc3)ccc2OC[C@H](C)N(C(=O)NC(C)C)C[C@@H]1C,-7.1,-10.7,0.0,-3.3,-4.6
Cc1ccc(Cl)cc1N1CCN(CC(O)COC(C)C)CC1 (centres undefined),3.3,·,0.0,32.6*,6.9
Cc1ccc(CC(=O)NCc2cccnc2)cc1,-2.3,-1.9,44.0*,-4.6,-2.5
Cc1nccc(-c2cccc(NC(=O)Nc3ccc(Cl)cc3)c2)n1,-11.3,·,1.8*,0.7,7.6
Cc1cc(=O)[nH]c(SCc2nc3ccc([N+](=O)[O-])cc3[nH]2)n1,2.5,0.9,-0.2,-3.2,14.9
O=C(Nc1ccccc1Cl)c1cc(C2CCCCN2C(=O)C2CCCCC2)on1 (centres undefined),-15.4,-0.8,-0.2,8.8,-3.4
C[C@@H]1CNC(=O)c2c(C(=O)NCC(=O)OC(C)(C)C)ncn21,5.6,2.5,43.0*,11.5,0.8
O=C(OCc1cccc([N+](=O)[O-])c1)c1cccnc1,-24.2,2.0,43.1*,-15.3,0.1
C[C@H]1CN([C@@H](C)CO)C(=O)c2cc(-c3ccccc3)cnc2O[C@@H]1CN(C)C(=O)C1CCCCC1,-5.8,1.2,-0.3,47.0*,2.0
COc1ccc(Br)cc1[C@H]1[C@H]2C=CC[C@@H](C)[C@@H]2C(=O)N1Cc1ccccc1,-0.2,-0.6,-0.1,66.4*,·
C[C@@H]1CN([C@H](C)CO)C(=O)c2cccc(NS(=O)(=O)c3ccccc3)c2O[C@@H]1CN(C)C(=O)Nc1ccc(F)cc1,2.7,-0.9,-0.3,33.6*,-0.4
O=C(O)c1ccc(Sc2ccccn2)c([N+](=O)[O-])c1,-12.2,-17.3,0.1,4.7,1.0
COc1ccc(S(=O)(=O)N2CCCCCC2)cc1NC(=O)Cc1cccc(C(F)(F)F)c1,-0.5,-3.0,0.1,110.6*,-10.1
O=C1C2CCCCC2C(=O)N1Cc1ccccc1 (centres undefined),-12.2,-1.2,43.5*,-4.6,-1.6
CC=Cc1ccc2n(c1=O)C[C@H]1[C@H](CO)[C@@H](C(=O)N[C@@H](C)c3ccccc3)[C@@H]2N1Cc1ccncc1 (mixture of isomers),3.5,0.3,15.8*,3.7,1.9
CNC(=S)N1N=C(c2ccc(C)cc2)CC1c1cc(OC)ccc1OC (centres undefined),-7.5,17.2,41.8,15.2,1.3
COc1ccc(NC(=O)CN(C)CCOc2ccc(Cl)cc2)cc1OC,-0.3,1.4,-0.2,47.2*,-4.6
COc1cc(OC)c2c(-c3ccccc3)cc(=O)oc2c1C(CCN1CCN(c2ccccc2)CC1)c1ccc(N(C)C)cc1 (centres undefined),-18.4,18.4,-0.2,-8.0,·
CS(=O)(=O)N1C[C@@H](O)COC[C@H]2O[C@@H](CC(=O)NCc3ccc(-c4ccccc4)cc3)CC[C@@H]21,58.7*,16.8,-0.8,-2.6,1.8
C[C@H](CO)N1C[C@H](C)[C@H](CN(C)Cc2ccc(C(=O)O)cc2)Oc2ccc(NC(=O)Nc3cccc4ccccc34)cc2CC1=O,6.7,0.6,-0.2,4.7,50.6*
C[C@H]1CCCCO[C@H](CN(C)S(=O)(=O)c2ccccc2)[C@@H](C)CN([C@@H](C)CO)C(=O)c2cc(NC(=O)Nc3ccc4c(c3)OCO4)ccc2O1,10.3,10.1,-0.6,60.8*,-1.1
O=C(Nc1ccc(-c2csc(Nc3cccc(C(F)(F)F)c3)n2)cc1)c1ccccc1,-5.8,0.8,0.0,-7.3,·
O=C([C@@H]1[C@@H](CO)[C@@H]2Cn3c(ccc(-c4ccccc4)c3=O)[C@H]1N2)N1CCCCC1,5.4,-0.7,-0.4,?,6.6
Cn1c(=O)c(C(=O)CCl)c(N)n(Cc2ccccc2)c1=O,-13.7,1.4,0.0,-4.0,0.0
CO[C@H]1CN(C)C(=O)c2ccc(NC(=O)C3CC3)cc2OC[C@@H](C)N(Cc2ccncc2)C[C@H]1C,3.3,-2.3,0.0,-1.4,1.2
